Broadly, the inhibition is the change of the read-out against control, counted positive when it falls.

Each structure is given as a SMILES string.

Among the data in ChEMBL document CHEMBL3433997, “St. Jude Leishmania screening dataset” (2016) are inhibition values, retold here.

Common to all, as to format: functional
The target of assay [1] is Solute carrier family 2, facilitated glucose transporter member 1 (Homo sapiens) (UniProt P11166). In words: ST_JUDE_LEISH: Cytotoxicity at 2uM final concentration against transgenic Leishmania Mexicana promastigotes LmGLUT1 that are glucose transport deficient and complemented with the human glucose transporter GLUT1. Activity is measured by DNA content using SYBR green in vitro.

Assay [2] deals with Hexose transporter 1 (Plasmodium falciparum) (UniProt O97467). In words: ST_JUDE_LEISH: Cytotoxicity at 2uM final concentration against transgenic Leishmania Mexicana promastigotes LmPfHT that are glucose transport deficient and complemented with the Plasmodium falciparum hexose transporter. Activity is measured by DNA content using SYBR green in vitro.
Assay [3] has as its target Glucose transporter (Leishmania mexicana) (UniProt O61059). In words: ST_JUDE_LEISH: Cytotoxicity at 2uM final concentration against transgenic Leishmania Mexicana promastigotes LmGT2 that are glucose transport deficient and complemented with the L. Mexicana glucose transporter 2. Activity is measured by DNA content using SYBR green in vitro.

Sequence of Solute carrier family 2, facilitated glucose transporter member 1 (Homo sapiens) (P11166 whole entry): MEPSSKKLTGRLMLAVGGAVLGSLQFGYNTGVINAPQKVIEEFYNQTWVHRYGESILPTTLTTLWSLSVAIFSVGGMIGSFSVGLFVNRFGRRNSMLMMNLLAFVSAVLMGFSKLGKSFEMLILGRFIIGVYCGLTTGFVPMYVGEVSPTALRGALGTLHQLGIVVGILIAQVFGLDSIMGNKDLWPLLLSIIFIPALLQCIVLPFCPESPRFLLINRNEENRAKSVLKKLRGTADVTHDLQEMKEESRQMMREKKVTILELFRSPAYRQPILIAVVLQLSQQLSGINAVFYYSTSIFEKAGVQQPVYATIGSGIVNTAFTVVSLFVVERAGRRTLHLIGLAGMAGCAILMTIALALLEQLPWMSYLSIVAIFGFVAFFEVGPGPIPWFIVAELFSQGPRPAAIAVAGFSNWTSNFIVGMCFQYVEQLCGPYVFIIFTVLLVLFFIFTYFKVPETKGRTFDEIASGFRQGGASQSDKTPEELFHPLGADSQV

As to `CCCN(CC1CC1)c1nc(C)nc2c(-c3ccccc3)cc(C)cc12`, the inhibition in assay [1] amounted to 12.7%; in assay [2], 16.2%; in assay [3], 10.1%.

Turning to `Oc1ccc(CCCc2cc(Oc3c(I)cc(CCc4ncc[nH]4)cc3I)ccc2O)cc1`, the inhibition is 1.08% in assay [1], -0.28% in assay [2] and -1.55% in assay [3].

As for `CCCCN(CCCC)Cc1cc(N(C)c2ccc([N+](=O)[O-])cn2)ccc1O`, the inhibition is 2.39% in assay [1], -0.26% in assay [2] and 1.69% in assay [3].

For `CC(C)(C)CC(C)(C)c1ccc(O)c(C(=O)Nc2ccc([N+](=O)[O-])cc2)c1`, the inhibition in assay [1] was determined as 1.13%; in assay [2], 1.55%; in assay [3] it was 0.23%.

For `COc1ccc2nccc(N3CCC(CCNCc4ccc5c(n4)NC(=O)CS5)CC3)c2c1`, the inhibition amounted to 6.54% in assay [1], 9.44% in assay [2] and 2.78% in assay [3].

With `O=C(Nc1ccccc1)N(Cc1ccccc1-c1cccc(CNCCc2ccccc2)c1)C1CCN(Cc2ccccc2)CC1`, the inhibition is -1.02% in assay [1], 0.26% in assay [2] and -0.84% in assay [3].

For the molecule `Cc1c(C)c2c(c(C)c1O)CC[C@@](C)(C(=O)N1CCC(CCN3CCC(c4c[nH]c5ccccc45)CC3)CC1)O2`, the inhibition was found to be 7.87% in assay [1], 7% in assay [2] and 4.66% in assay [3].

On to `CCOc1ccc(C=CC(=O)Nc2ccc3nc(N4CCN(C)CC4)cc(C)c3c2)cc1OC`, for which the values for the inhibition in assay [1], in assay [2] and in assay [3] were 3%, 3.77% and 1.18%, respectively.

For the molecule `CCNC[C@H]1CCCN1CCOc1ccc(-n2cnc3cc(-c4ccc(Cl)cc4)sc3c2=O)cc1OC`, the inhibition is -0.44% in assay [1], -1.99% in assay [2] and -2.28% in assay [3].

With `COc1ccc(CNC2Cc3ccccc3C2)cc1-c1ccc(S(=O)(=O)NCCN2CCCC2)c(F)c1`, the inhibition in assay [1] amounted to 28.3%; in assay [2] it was 14%; in assay [3] it was 6.14%.

For `CCCCN1C(=O)C2CC(=O)CC(C3CCCCC3)C2C1=O` (stereo not given), the inhibition turned out to be 0.97% in assay [1], 0.42% in assay [2] and 2.77% in assay [3].

`O=C(NC1CCN(Cc2ccccc2O)C1)c1ccc(-c2ccccc2)cc1` (stereo not given): the results for the inhibition in assay [1], in assay [2] and in assay [3] were 0.98%, 0.41% and 1.16%, respectively.

As for `Cc1cc(C2CCN(CCCCNC(=O)c3ccc(NC(=O)c4ccc(Cl)cc4)cc3)CC2)c(C)cc1OCc1ccncc1`, the results for the inhibition in assay [1], in assay [2] and in assay [3] were 8.72%, 7.09% and 7.42%, respectively.

As for `CCc1ccc(CN2CCC(CNC(=O)c3cc(-c4cccc(Cl)c4)cs3)C2)cc1` (stereo not given), the inhibition is -0.66% in assay [1], -0.84% in assay [2] and -4.94% in assay [3].

Turning to `CCOC(=O)NCC(=O)Nc1cccc(-c2cccc(-c3nc4cccc(C)c4[nH]3)c2)c1`, the inhibition was 1.11% in assay [1], 1.64% in assay [2] and 1.12% in assay [3].

As to `COc1ccc(Nc2ncc3c(-c4cccc(NC(=O)Cc5ccncc5)c4)c[nH]c3n2)cc1OC`, the results for the inhibition in assay [1], in assay [2] and in assay [3] were -0.87%, -1.41% and -1%, respectively.

With `CC1(C)C(N(O)C(=O)Nc2ccc(Cl)c(Cl)c2)N(c2ccc(Cl)c(Cl)c2)C(=O)N1CCc1ccccc1` (stereo not given), the inhibition in assay [1] was -0.14%; in assay [2] it was 0.2%; in assay [3], 0%.

For `CS(=O)(=O)Nc1cccc(-c2cnc3[nH]cc(-c4cc(N)cc(C(=O)O)c4)c3c2)c1`, the inhibition is 0.76% in assay [1], 1.94% in assay [2] and -0.41% in assay [3].

As to `Cc1nc2ccc(NC(=O)Nc3ccnc4ccc(C(F)(F)F)cc34)cc2o1`, the figures for the inhibition in assay [1], in assay [2] and in assay [3] were 5.89%, 10.7% and 5.33%, respectively.

As to `Cc1cc(Nc2ccc(C)c(Cl)c2)n2ncnc2n1`, the inhibition was -2.06% in assay [1], -1.7% in assay [2] and -4.9% in assay [3].

On to `COc1ccc2nccc([C@@H](O)CN3CCC(NCc4cc5ccccc5s4)CC3)c2c1`, for which the inhibition in assay [1] is 5.41%; in assay [2], 10.3%; in assay [3] it was 0.03%.

As for `COc1ccc2nccc([C@@H](O)CN3CCC(NCc4cc5c(cc4F)SCC(=O)N5)CC3)c2n1`, the inhibition worked out at 9.08% in assay [1], 7.72% in assay [2] and 8.6% in assay [3].

`Cc1noc(-c2ccc3c(c2)CCN(CCC2CCC(NC(=O)/C=C/c4ccc(F)cc4)CC2)CC3)n1` (stereo not given): the inhibition in assay [1] was 0.93%; in assay [2], -1.07%; in assay [3], -0.23%.

`CNC(=O)c1cnc(Nc2ccc(N3CCN(C)CC3)cc2)nc1Nc1ccccc1OC`: the inhibition was 4.96% in assay [1], 4.09% in assay [2] and 3.41% in assay [3].

`CC[C@H](C)CNC(=O)c1cncc(-c2cccc(CNC3Cc4ccccc4C3)c2)c1`: the inhibition was -0.1% in assay [1], 0.31% in assay [2] and -1.15% in assay [3].

For `COc1cc(-c2nc(-c3ccccc3)c(-c3ccccc3)[nH]2)ccc1OCCN(C)C`, the inhibition stood at 1.69% in assay [1], 1.4% in assay [2] and 0.91% in assay [3].

Take `CC(=O)Nc1nnc(SCc2c(C)cc(C(C)(C)C)cc2C)s1`: the results for the inhibition in assay [1], in assay [2] and in assay [3] were 0.82%, -2.97% and 1.06%, respectively.

For the molecule `CC(Nc1ccnc2cc(Cl)ccc12)c1ccc(S(N)(=O)=O)cc1` (stereo not given), the results for the inhibition in assay [1], in assay [2] and in assay [3] were -1.53%, 1.3% and 2.92%, respectively.

Consider `CCc1cccc(NC(=O)/C=C/c2ccc3c(c2)CN(C)CC3)c1`, for which the inhibition in assay [1] came to 4.53%; in assay [2] it was 2.31%; in assay [3], 10.2%.

Consider `OC1CCC(Nc2ccc3ncc(-c4ccc5ccccc5c4)n3n2)CC1` (stereo not given), for which the results for the inhibition in assay [1], in assay [2] and in assay [3] were 1.14%, 3.23% and 3.53%, respectively.

With `O=C(/C=C/c1ccc(Cl)c(Cl)c1)NCCCCCN1CCC(NC(=O)c2cccc(Cl)c2)CC1`, the inhibition in assay [1] came to 9.72%; in assay [2], 10.2%; in assay [3], 7.71%.

`N=C(/N=C(/NCCCCCCN/C(=N/C(=N)NCc1ccc(Cl)c(Cl)c1)N1CCCCC1)N1CCCCC1)NCc1ccc(Cl)c(Cl)c1`: the inhibition in assay [1] amounted to 8.42%; in assay [2], 9.68%; in assay [3], 8.06%.

Take `Cc1[nH]c(C)c(-c2ccc(OCCSc3ccncc3)cc2)c(=O)c1Br`: the inhibition in assay [1] is 1.9%; in assay [2] it was -0.1%; in assay [3] it was 0.05%.

In the case of `COc1cccc(CNC[C@@H](O)[C@H](Cc2ccccc2)NC(=O)c2cc(C3CCCC3)cc(N3CCCCS3(=O)=O)c2)c1`, the inhibition in assay [1] stood at 0.71%; in assay [2] it was 1.78%; in assay [3], 0.92%.

Take `Cc1cc(NC(=O)NCCN2CCC(NC(=O)c3ccc(C(F)(F)F)cc3)CC2)c2ccccc2n1`: the inhibition was 0.67% in assay [1], 0.01% in assay [2] and -0.57% in assay [3].
